Source: PubChem BioAssay (NCATS)
Inconclusive results are not listed. Activity calls are given as the source filed them. The call rests on the fitted dose curve; in most records, active means well fitted curve in the direction sought with a large enough effect; inconclusive means small, poorly fitted or top-dose-only effect, or another doubt; inactive means no such curve, though single readings can be large; an effect the other way counts as inactive or inconclusive.

Tests used:
[1] = target: Rap guanine nucleotide exchange factor 3 (Homo sapiens) (UniProt O95398); test: Confirmatory qHTS for agonist of cAMP-regulated guanine nucleotide exchange factor 3 (EPAC1) (AID 1645881);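 further: EPAC1 catalysed release of BODIPY-GDP from Rap1B seen as fluorescence loss; 100% = effect of cAMP agonist control; nearly all actives have a fitted effect of over 75% in size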
[2] = target: Rap guanine nucleotide exchange factor 4 (Homo sapiens) (UniProt Q8WZA2); test: Confirmatory qHTS for agonist of cAMP-regulated guanine nucleotide exchange factor 4 (EPAC2) (AID 1645884);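 further: nucleotide exchange releases bodipy-GDP from Rap1 and this lowers its fluorescence; on the % scale 0 is the no-effect control and ±100 the full control effect; nearly all actives have a fitted effect of over 65% in size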
[3] = target: Rap guanine nucleotide exchange factor 4 (Homo sapiens) (UniProt Q8WZA2); test: Confirmatory qHTS for antagonist of cAMP-regulated guanine nucleotide exchange factor 4 (EPAC2) (AID 1645885); further: nearly all actives have a fitted effect of over 25% in size; on activity change, negative = inhibition: on the % scale 0 is the no-effect control and ±100 the full control effect
[4] = target: Rap guanine nucleotide exchange factor 3 (Homo sapiens) (UniProt O95398); test: Counterscreen qHTS for antagonist of cAMP-regulated guanine nucleotide exchange factor 3 (EPAC1) (AID 1645888);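 further: fluorescence loss as bound BODIPY-GDP is released from Rap1B; % of control where 0% means no effect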
In short: (§1)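 Measured: fluorescence of BODIPY-GDP bound to Rap1B, which falls as exchange proceeds. Conditions include 50 uM competing GDP, 5 and 30 min reads, and a later cAMP challenge for antagonist detection.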

[5] = target: Rap guanine nucleotide exchange factor 3 (Homo sapiens) (UniProt O95398); test: Counterscreen qHTS for agonist of cAMP-regulated guanine nucleotide exchange factor 3 (EPAC1) (AID 1645889); further: % of control where 0% means no effect; nearly all actives have a fitted effect of over 40% in size
In short: as §1

Rap guanine nucleotide exchange factor 4 (Homo sapiens), sequence (Q8WZA2 whole entry, looked up): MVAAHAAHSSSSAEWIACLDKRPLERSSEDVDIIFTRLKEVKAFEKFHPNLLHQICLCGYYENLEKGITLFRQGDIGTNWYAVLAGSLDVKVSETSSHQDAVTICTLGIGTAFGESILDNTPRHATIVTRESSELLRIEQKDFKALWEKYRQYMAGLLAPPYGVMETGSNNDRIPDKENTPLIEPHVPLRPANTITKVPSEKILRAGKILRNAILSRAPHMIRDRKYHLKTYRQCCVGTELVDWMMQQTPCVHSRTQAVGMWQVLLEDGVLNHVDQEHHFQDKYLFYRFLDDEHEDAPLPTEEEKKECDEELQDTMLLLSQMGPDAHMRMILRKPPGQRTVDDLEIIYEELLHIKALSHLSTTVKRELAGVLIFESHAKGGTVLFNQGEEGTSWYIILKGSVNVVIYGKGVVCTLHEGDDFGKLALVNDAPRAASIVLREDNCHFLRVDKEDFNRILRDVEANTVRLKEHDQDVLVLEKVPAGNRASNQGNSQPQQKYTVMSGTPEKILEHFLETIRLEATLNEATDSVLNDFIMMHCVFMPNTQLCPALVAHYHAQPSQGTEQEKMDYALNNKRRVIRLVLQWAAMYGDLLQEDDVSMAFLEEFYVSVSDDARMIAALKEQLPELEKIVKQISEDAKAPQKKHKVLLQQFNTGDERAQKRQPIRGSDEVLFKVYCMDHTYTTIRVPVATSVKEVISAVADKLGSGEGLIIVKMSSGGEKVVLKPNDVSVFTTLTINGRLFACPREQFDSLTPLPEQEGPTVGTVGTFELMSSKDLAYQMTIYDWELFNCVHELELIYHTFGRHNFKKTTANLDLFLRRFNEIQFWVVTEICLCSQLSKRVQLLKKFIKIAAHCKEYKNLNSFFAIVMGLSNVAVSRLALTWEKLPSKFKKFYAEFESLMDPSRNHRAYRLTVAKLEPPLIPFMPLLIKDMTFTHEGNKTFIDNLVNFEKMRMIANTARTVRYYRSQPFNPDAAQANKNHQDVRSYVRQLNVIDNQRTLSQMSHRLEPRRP
Rap guanine nucleotide exchange factor 3 (Homo sapiens), sequence (O95398 whole entry, looked up): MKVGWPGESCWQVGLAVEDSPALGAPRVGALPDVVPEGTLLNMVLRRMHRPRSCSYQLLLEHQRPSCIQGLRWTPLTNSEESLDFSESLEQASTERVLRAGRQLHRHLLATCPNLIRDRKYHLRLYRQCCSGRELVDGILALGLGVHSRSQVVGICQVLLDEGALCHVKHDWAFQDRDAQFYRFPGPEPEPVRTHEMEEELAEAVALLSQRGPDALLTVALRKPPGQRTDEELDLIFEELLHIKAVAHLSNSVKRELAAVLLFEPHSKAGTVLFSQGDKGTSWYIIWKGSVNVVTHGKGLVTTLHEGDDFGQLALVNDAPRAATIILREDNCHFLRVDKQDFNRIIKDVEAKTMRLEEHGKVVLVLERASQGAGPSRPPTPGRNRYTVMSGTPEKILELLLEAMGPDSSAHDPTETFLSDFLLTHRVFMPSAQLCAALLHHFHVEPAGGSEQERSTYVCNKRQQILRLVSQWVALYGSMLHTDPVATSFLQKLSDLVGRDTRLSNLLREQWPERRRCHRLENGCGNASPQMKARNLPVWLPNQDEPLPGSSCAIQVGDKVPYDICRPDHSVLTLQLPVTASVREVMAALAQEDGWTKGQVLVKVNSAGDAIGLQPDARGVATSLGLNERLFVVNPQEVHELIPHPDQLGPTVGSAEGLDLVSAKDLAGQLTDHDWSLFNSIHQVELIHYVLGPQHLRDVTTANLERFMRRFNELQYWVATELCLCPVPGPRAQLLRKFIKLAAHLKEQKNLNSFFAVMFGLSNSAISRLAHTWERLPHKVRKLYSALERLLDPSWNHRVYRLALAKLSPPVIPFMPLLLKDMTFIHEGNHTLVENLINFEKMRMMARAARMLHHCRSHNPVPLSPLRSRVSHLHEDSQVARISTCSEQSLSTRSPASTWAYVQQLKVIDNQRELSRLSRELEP

CC(C)N(Cc1ccccc1)C(=O)c1nc(-c2ccc(Cl)cc2)n2c1CCCCC2
inactive: Potency [1] | Potency [2] | outcome [3] inactive [at 12.7 µM] | Potency [4]

COc1cc(C2NC(=O)c3c(sc4c3CCN(C)C4)N2)cc(Br)c1OC(=O)c1ccc(C)cc1 (stereo unspecified)
inactive: Potency [1] | Potency [2] | outcome [3] inactive [at 12.7 µM] | Potency [4]

COCCCn1c(=O)/c(=C\c2ccccc2OC(C)C)s/c1=C(/C#N)C(=O)Nc1ccc(C(=O)O)cc1
inactive: Potency [1] | activation [2] 8.99% [at 17.1 µM, percent relative to cAMP agonist control] | Potency [3] | activity change, negative = inhibition [4] 38.7% [at 30.8 µM]

Cn1cc(S(=O)(=O)Nc2cccc(F)c2)c(=O)n(C)c1=O
inactive: Potency [1] | activation [2] 0% [at 17.1 µM, percent relative to cAMP agonist control] | Potency [3] | activity change, negative = inhibition [4] -13.5% [at 30.8 µM] | activation [5] -7.11% [at 30.8 µM]

O=C(Nc1nc(-c2ccco2)c(-c2ccco2)s1)c1ccco1
inactive: Potency [1] | activation [2] 2.72% [at 17.1 µM, percent relative to cAMP agonist control] | Potency [3] | activity change, negative = inhibition [4] 0.168% [at 30.8 µM]

CCOC(=O)C1CCN(c2c(C(=O)c3ccc(C)cc3)cnc3ccc(F)cc23)CC1
inactive: Potency [1] | Potency [2] | Potency [3] | Potency [4]

Cc1ccc(O)c(-c2n[nH]c3c2C(c2ccc(F)cc2)N(Cc2ccco2)C3=O)c1 (stereo unspecified)
inactive: Potency [1] | Potency [2] | Potency [3] | Potency [4]

C/C(=N\Nc1nc2ccccc2[nH]1)c1cc2ccccc2o1
inactive: Potency [1] | activation [2] 1.22% [at 17.1 µM, percent relative to cAMP agonist control] | Potency [3] | activity change, negative = inhibition [4] -0.654% [at 30.8 µM]

CCOC(=O)c1ccc(NC(=S)NNC(=O)C2(C)CC2(Cl)Cl)cc1 (stereo unspecified)
inactive: Potency [1] | Potency [2] | Potency [3] | Potency [4]

Cc1cc(O)cc(C)c1NS(=O)(=O)c1ccc2ccccc2c1
inactive: Potency [1] | Potency [2] | Potency [3] | Potency [4]

COc1cccc(C(=O)Nc2nnc(-c3ccccc3)s2)c1OC
inactive: Potency [1] | Potency [2] | Potency [3] | Potency [4]

Cc1ccc(C)c(Cn2c(CN(C)Cc3ccccc3)nc3c2c(=O)n(C)c(=O)n3C)c1
inactive: Potency [1] | Potency [2] | Potency [3] | Potency [4]

COc1ccccc1N1CSC2=C(C#N)C(c3ccc(SC)cc3)CC(=O)N2C1 (stereo unspecified)
inactive: Potency [1] | activation [2] 7.57% [at 17.1 µM, percent relative to cAMP agonist control] | Potency [3] | activity change, negative = inhibition [4] -2.77% [at 30.8 µM]

Oc1ccc(Cc2ccc(Cl)cc2)c(O)c1
inactive: Potency [1] | activation [2] 7.91% [at 17.1 µM, percent relative to cAMP agonist control] | Potency [3] | activity change, negative = inhibition [4] -18.2% [at 30.8 µM]

Cc1ccc(C)c(-c2ccc(=O)n(Cc3c(F)cccc3Cl)n2)c1
inactive: Potency [1] | Potency [2] | Potency [3] | Potency [4]
